The panel holds about 83,000 compounds, 20% with a hit somewhere; the sample as a whole holds those more often.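 96-well plates, one dose, 48 hours. Percent growth reported; active if below 10.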
How the values were obtained:
Assay in all cases: NCI-60 one-dose screen, 48 h (100 = growth as untreated, 0 = no growth, -100 = all killed)
Conditions in all cases: 10 µM unless noted
HCT-15 colon = tested on: HCT-15 colon
HT29 colon = tested on: HT29 colon
SNB-75 CNS = tested on: SNB-75 CNS
SNB-19 CNS = tested on: SNB-19 CNS
U251 CNS = tested on: U251 CNS
PC-3 prostate = tested on: PC-3 prostate
SK-MEL-5 melanoma = tested on: SK-MEL-5 melanoma
UACC-62 melanoma = tested on: UACC-62 melanoma
LOX IMVI melanoma = tested on: LOX IMVI melanoma
SK-MEL-28 melanoma = tested on: SK-MEL-28 melanoma
SK-MEL-2 melanoma = tested on: SK-MEL-2 melanoma
EKVX NSCLC = tested on: EKVX NSCLC
SN12C renal = tested on: SN12C renal
UO-31 renal = tested on: UO-31 renal
TK-10 renal = tested on: TK-10 renal
ACHN renal = tested on: ACHN renal
CAKI-1 renal = tested on: CAKI-1 renal
A498 renal = tested on: A498 renal
CCRF-CEM leukemia = tested on: CCRF-CEM leukemia
MOLT-4 leukemia = tested on: MOLT-4 leukemia

Measured: growth

Cc1nc(Nc2ccc(S(=O)(=O)Nc3cc(C)on3)cc2)c2ccccc2n1
inactive: HCT-15 colon 99.1% | HT29 colon 98.6% | SNB-75 CNS 83.2% | SNB-19 CNS 110% | U251 CNS 101% | PC-3 prostate 96.9% | SK-MEL-5 melanoma 99.7% | UACC-62 melanoma 98.2% | LOX IMVI melanoma 102% | SK-MEL-28 melanoma 110% | SK-MEL-2 melanoma 102% | EKVX NSCLC 90% | SN12C renal 102% | UO-31 renal 84.2% | TK-10 renal 99.7% | ACHN renal 107% | CAKI-1 renal 90.7% | A498 renal 94.3% | CCRF-CEM leukemia 103% | MOLT-4 leukemia 104%

CC(C)OCCCNCC(=O)Nc1ccc(S(=O)(=O)c2ccc(NC(=O)CNCCCOC(C)C)cc2)cc1
inactive: HCT-15 colon 120% | HT29 colon 27.4% | SNB-75 CNS 85.5% | SNB-19 CNS 103% | U251 CNS 85.6% | PC-3 prostate 87% | SK-MEL-5 melanoma 82.4% | UACC-62 melanoma 107% | LOX IMVI melanoma 78.7% | SK-MEL-28 melanoma 99.9% | SK-MEL-2 melanoma 115% | EKVX NSCLC 101% | SN12C renal 90.8% | UO-31 renal 90.8% | TK-10 renal 93.9% | ACHN renal 100% | CAKI-1 renal 94.4% | A498 renal 89.5% | CCRF-CEM leukemia 85.1% | MOLT-4 leukemia 78.1%

O=c1oc2ccc(Cl)cc2cc1-c1cs/c(=N/N=C\c2ccc(Cl)cc2)n1/N=C/c1ccc(Cl)cc1
inactive: HCT-15 colon 105% | HT29 colon 91.8% | SNB-75 CNS 123% | SNB-19 CNS 98.4% | U251 CNS 102% | PC-3 prostate 99.4% | SK-MEL-5 melanoma 104% | UACC-62 melanoma 93.8% | LOX IMVI melanoma 110% | SK-MEL-28 melanoma 110% | SK-MEL-2 melanoma 92.6% | EKVX NSCLC 107% | SN12C renal 94% | UO-31 renal 90.1% | TK-10 renal 99.4% | ACHN renal 112% | CAKI-1 renal 110% | A498 renal 83.9% | CCRF-CEM leukemia 104% | MOLT-4 leukemia 93.8%

C=C1C(=O)O[C@H]2[C@H]1CC/C(Cn1cc(CNCCc3c[nH]c4ccccc34)nn1)=C\CC[C@@]1(C)O[C@@H]21
inactive: HCT-15 colon 102% | HT29 colon 61.2% | SNB-75 CNS 79.8% | SNB-19 CNS 98.3% | U251 CNS 92.8% | PC-3 prostate 94.1% | SK-MEL-5 melanoma 96.5% | UACC-62 melanoma 84.7% | LOX IMVI melanoma 94% | SK-MEL-28 melanoma 89% | SK-MEL-2 melanoma 61.4% | EKVX NSCLC 97.2% | SN12C renal 95% | UO-31 renal 80.7% | TK-10 renal 94.9% | ACHN renal 87.4% | CAKI-1 renal 91.3% | A498 renal 103% | CCRF-CEM leukemia 16.4% | MOLT-4 leukemia 77.6%
